{"source": "ChEMBL document CHEMBL3433997", "about": "“St. Jude Leishmania screening dataset” (2016)", "data": [{"target": "Solute carrier family 2, facilitated glucose transporter member 1 (Homo sapiens) (UniProt P11166)", "sequence (P11166 whole entry)": "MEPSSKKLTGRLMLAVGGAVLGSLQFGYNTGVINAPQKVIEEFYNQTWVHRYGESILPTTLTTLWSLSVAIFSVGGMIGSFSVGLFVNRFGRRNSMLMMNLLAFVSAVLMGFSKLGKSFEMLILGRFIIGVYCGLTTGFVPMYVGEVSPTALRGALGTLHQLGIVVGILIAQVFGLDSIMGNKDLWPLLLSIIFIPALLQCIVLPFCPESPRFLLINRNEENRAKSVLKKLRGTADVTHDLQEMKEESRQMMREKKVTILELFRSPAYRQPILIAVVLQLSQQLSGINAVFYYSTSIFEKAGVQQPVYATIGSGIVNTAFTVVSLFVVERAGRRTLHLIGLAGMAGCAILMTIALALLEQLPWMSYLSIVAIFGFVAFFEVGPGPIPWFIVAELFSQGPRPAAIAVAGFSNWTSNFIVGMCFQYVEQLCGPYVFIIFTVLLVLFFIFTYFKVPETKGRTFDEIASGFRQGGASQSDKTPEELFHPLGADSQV", "experiment": "ST_JUDE_LEISH: Cytotoxicity at 2uM final concentration against transgenic Leishmania Mexicana promastigotes LmGLUT1 that are glucose transport deficient and complemented with the human glucose transporter GLUT1. Activity is measured by DNA content using SYBR green in vitro", "assay_type": "functional", "units": {"inhibition": "%"}, "values": [{"smiles": "CC(CN(C)C)C(=O)Nc1ccc(-c2ccc(-c3nc4ccccc4[nH]3)cc2)cc1", "note": "(centres undefined)", "inhibition": 3.03}, {"smiles": "COc1ccc(-c2cc(C(=O)N3CCc4ccccc43)c3ccccc3n2)cc1OC", "inhibition": -0.76}, {"smiles": "Cc1cc(OCCCN2CCCCC2)ccc1NC(=O)COc1ccc(Cl)cc1C(=O)c1cc(C#N)cc(C(F)(F)F)c1", "inhibition": 4.63}, {"smiles": "NC1(C(=O)O)Cc2ccc(Cl)cc2C1", "note": "(centres undefined)", "inhibition": 5.91}, {"smiles": "N#Cc1cccc(C(=O)NC2CCN(c3ccnc(Nc4ccc(F)cc4)n3)C2)c1", "note": "(centres undefined)", "inhibition": 2.56}, {"smiles": "CCCCCCCN1CCC(CC(=O)Nc2ccnc3ccc(OC)cc23)CC1", "inhibition": 11.3}, {"smiles": "COCCN1CCN(Cc2ccc(-c3cccc(-c4nc5ccccc5[nH]4)c3)cc2)CC1", "inhibition": -3.03}, {"smiles": "CCc1cc2c(Sc3nc4ccccc4[nH]3)ncnc2s1", "inhibition": 0.94}, {"smiles": "COc1cc2c(=O)c(Cc3ccc(Cl)cc3)c(C)[nH]c2cc1F", "inhibition": 2.09}, {"smiles": "COc1ccccc1C(=O)Nc1cccc(N2CCC(NCc3ccc(-n4cccn4)cc3)CC2)c1", "inhibition": 9.93}, {"smiles": "CN1CCN(CC(=O)Nc2cccc(-c3ccc(-c4nc5cc(C(F)(F)F)ccc5[nH]4)cc3)c2)CC1", "inhibition": 0.96}, {"smiles": "COc1cccc(OC)c1CN1CCC(N(C)CCCCCCCCN2CCC(OC(=O)Nc3ccccc3-c3ccccc3)CC2)CC1", "inhibition": 105}, {"smiles": "COc1ccc2ccccc2c1CCCCN1CCN(CC(c2ccc(F)cc2)N2CCN(C(C)C)CC2)CC1", "note": "(centres undefined)", "inhibition": 17.9}, {"smiles": "Oc1cccc(Nc2ccnc3cc(-c4ccncc4)ccc23)c1", "inhibition": 10.6}, {"smiles": "CN(C)CC1CCCN1Cc1ccccc1-c1cnn(C)c(=O)c1Oc1ccccc1F", "note": "(centres undefined)", "inhibition": 2.45}, {"smiles": "COC(=O)Cn1c2ccccc2c2c(N)c(C(=O)OC)c(C)nc21", "inhibition": 0.93}, {"smiles": "O=C(NCc1cccc(Cl)c1)c1ccc(CNC2CCN(Cc3ccccc3)CC2)cc1", "inhibition": -1.21}, {"smiles": "CS(=O)(=O)NCCCNCc1cccc(-c2cccc(-c3nc4cc(F)ccc4[nH]3)c2)c1", "inhibition": 1.53}, {"smiles": "COc1ccc2nc(NC(N)=NC(=O)Nc3ccccc3)nc(C)c2c1", "inhibition": 2.55}, {"smiles": "O=C(NCCc1ccccc1)N(Cc1ccccc1-c1ccc(CNCCc2ccccc2)cc1)C1CCN(Cc2ccccc2)CC1", "inhibition": 7.2}, {"smiles": "COc1ccc2nccc([C@@H](O)CN3CCC(NCc4cc5ccccc5o4)CC3)c2c1", "inhibition": 10.1}, {"smiles": "Cc1cc(N2CCNCC2)c2cc(NC(=O)Nc3ccc(Cl)c(Cl)c3)ccc2n1", "inhibition": 3.19}, {"smiles": "O=C(Nc1ccc(CCNCc2ccccc2)cc1)Nc1ccc(OC(F)(F)F)cc1", "inhibition": -1.69}, {"smiles": "O=C(Nc1ccc(-c2cccc(-c3nc4cc(C(F)(F)F)ccc4[nH]3)c2)cc1)Nc1ccc(Cl)c(Cl)c1", "inhibition": 10.9}, {"smiles": "CS(=O)(=O)CCNC(=O)c1ccc(-c2cc3c(Nc4ccc5c(cnn5Cc5ccccc5)c4)ncnc3cn2)o1", "inhibition": 3.86}, {"smiles": "O=c1cc(NCCCNCc2cc(C(F)(F)F)ccc2F)[nH]c2ccccc12", "inhibition": 0.7}, {"smiles": "CCOC(=O)c1nc(-c2cc(Cl)nc(Cl)c2)[nH]c1NC(=S)NCCCN1CCOCC1", "inhibition": 2.49}, {"smiles": "CC(=O)N1N=C(c2[nH]c3ccc(Br)cc3c2C)OC1c1ccccc1", "note": "(centres undefined)", "inhibition": 4.69}, {"smiles": "CC(C)C[C@H](NC(=O)c1cc2ccccc2s1)C(=O)N[C@H]1CCN(Cc2ccc(OC[C@@H]3CCCN3C)c3ccccc23)C1", "inhibition": 3.88}, {"smiles": "CC(=O)Nc1cccc(Nc2nccc(-c3c(-c4cccc(NC(=O)c5c(F)cccc5F)c4)nn4ncccc34)n2)c1", "inhibition": 6.99}, {"smiles": "O=C(Nc1ccccc1)c1c[nH]cn1", "inhibition": 0.43}, {"smiles": "COc1cc(NC(=O)C(c2ccc(Cl)cc2)C(C)C)cc(OC)c1OC", "note": "(centres undefined)", "inhibition": 2.52}, {"smiles": "O=C(Nc1cccc(-c2ccc(-c3nc4cc(C(F)(F)F)ccc4[nH]3)cc2)c1)Nc1ccc(Cl)c(Cl)c1", "inhibition": 3.88}, {"smiles": "COCCOc1cccc(CN2CCC(c3cc4nc(C)cc(C(F)(F)F)n4n3)C2)c1", "note": "(centres undefined)", "inhibition": -2.12}, {"smiles": "CC(Oc1ccc(Cl)cc1)C(=O)NCCC1CCN(CCCCCNC(=O)/C=C/c2ccc(Cl)c(Cl)c2)CC1", "note": "(centres undefined)", "inhibition": 2.73}, {"smiles": "Fc1cccc(COc2ccc(Nc3ncnc4sc(C#CCNC5CCCC5)cc34)cc2Cl)c1", "inhibition": 2.71}, {"smiles": "O=C(CCC1CCCCC1=O)c1ccccc1", "note": "(centres undefined)", "inhibition": 3.73}, {"smiles": "COc1ccc(CNC2Cc3ccccc3C2)cc1-c1ccc(S(=O)(=O)NCCc2ccccn2)s1", "inhibition": 0.76}, {"smiles": "CN(C(=O)C(C)(C)Oc1ccc(Cl)cc1)C1CCN(CCCCCNC(=O)/C=C/c2ccc(Cl)c(Cl)c2)CC1", "inhibition": 1.85}]}]}
